Assay outcomes from PubChem.
KB-V1 MDR tox = kills drug-selected multidrug resistant KB-V1 cells | KB-V1 MDR cells viability, CellTiter-Glo, 72 h | Potency, µM (titrated, usually from 46.1 µM), actives largely listed as cytotoxic | actives 3.4% (n = 400,000); note: % is set by controls: 0 for no effect and ±100 for the full control effect; nearly all actives have a fitted effect of over 60% in size
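Luminescent ATP read-out (CellTiter-Glo, 10 min) measures survival of drug-selected KB-V1 MDR cells after 72 h, 37 degrees C compound exposure. Medium: phenol-red-free DMEM, 10% FBS. Values from fitted concentration-response curves.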
MCF10A rerep = induces DNA re-replication in MCF 10a normal breast cells; MCF 10A DNA re-replication, Hoechst nuclear intensity, 48 h; Potency, µM (series often up to 46.1 µM), without a hit: top-dose activity, positive = re-replication, usual class: activators; AID 624296; actives 2.9% (n = 350,000); note: % of control where 0% means no effect; nearly all actives have a fitted effect of over 50% in size
SW480 rerep = induces DNA re-replication in SW480 colon adenocarcinoma cells; Potency, µM (series often up to 46.1 µM), for inactives: top-dose re-replication activation, hits mostly activators; actives 1.8% (n = 340,000); SW480 DNA re-replication, Hoechst DNA content imaging, 48 h; AID 624297; note: % of control where 0% means no effect; nearly all actives have a fitted effect of over 55% in size
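250 cells/well; 23 nL cpd via pin tool; 48 hr, 37 C, 5% CO2; Hoechst 40 min; imager read of total nuclear intensity, ex 405/em 500-530 nm.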
RORg inh = ROR gamma (mouse) transcription inhibition | Drosophila S2 Gal4-RORgamma UAS-luciferase reporter, 20 h | AID 2551 | P51450 | Potency, µM (titrated, usually from 53.6 µM), without a hit: top-dose activity change, negative = inhibition, usual class: inhibitors | actives 5.4% (n = 310,000); note: % is set by controls: 0 for no effect and ±100 for the full control effect; nearly all actives have a fitted effect of over 60% in size
Target sequence (P51450 whole entry, looked up, the tested form may be a part): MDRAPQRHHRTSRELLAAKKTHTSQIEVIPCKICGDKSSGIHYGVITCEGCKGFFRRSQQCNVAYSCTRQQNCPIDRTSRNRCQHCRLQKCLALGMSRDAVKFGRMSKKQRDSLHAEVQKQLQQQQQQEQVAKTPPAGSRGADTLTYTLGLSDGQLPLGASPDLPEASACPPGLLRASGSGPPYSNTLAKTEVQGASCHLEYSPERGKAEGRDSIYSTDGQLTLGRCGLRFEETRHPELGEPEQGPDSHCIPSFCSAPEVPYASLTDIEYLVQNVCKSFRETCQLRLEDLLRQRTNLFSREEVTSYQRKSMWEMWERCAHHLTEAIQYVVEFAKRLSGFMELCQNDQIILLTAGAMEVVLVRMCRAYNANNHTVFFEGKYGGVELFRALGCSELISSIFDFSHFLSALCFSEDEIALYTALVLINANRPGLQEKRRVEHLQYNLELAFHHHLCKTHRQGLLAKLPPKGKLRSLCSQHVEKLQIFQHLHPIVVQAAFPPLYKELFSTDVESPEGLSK
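Stable Schneider cell line, Gal4 DNA-binding domain fused to ROR gamma, UAS-luciferase. Cmpd 1 hr RT → CuSO4 700 uM final → 20 hr RT → luciferase reagent 10 min → luminescence.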
KB-3-1 cytotox = KB-3-1 parental cell cytotoxicity; KB-3-1 viability, CellTiter-Glo ATP luminescence, 72 h; Potency, µM (top dose mostly 46.1 µM), most hits filed as cytotoxic; actives 1.4% (n = 400,000); note: % is set by controls: 0 for no effect and ±100 for the full control effect; nearly all actives have a fitted effect of over 60% in size
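Here the drug-naive KB-3-1 line serves as comparator for MDR sub-line selectivity; cells received compound titrations, 72 h at 37 °C, then CellTiter-Glo readout.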
VP16 counter = inhibits Gal4-VP16 luciferase reporter, ROR gamma counter-screen; Drosophila S2 Gal4-VP16 UAS-luciferase, luminescence, 20 h; actives 3.5% (n = 310,000); Potency, µM (top dose mostly 53.6 µM), for the others: top-dose activity, negative = inhibition, usual class: inhibitors; AID 2546;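 note: Gal4-VP16 expression switched on by copper sulfate through the metallothionein promoter; % is set by controls: 0 for no effect and ±100 for the full control effect; nearly all actives have a fitted effect of over 50% in size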
* hit, by the source's call; i = inactive; u = inconclusive; x = no result shown; [ ] = dose if it differs, or a comment. Sampled rows, rich in hits. Any-hit rate of the full collection: about 10%. Calls come from the whole dose curve; as a rule, active = well fitted curve in the direction sought with a large enough effect; inconclusive = small, poorly fitted or top-dose-only effect, or another doubt; inactive = no such curve, though single readings can be large; an effect the other way counts as inactive or inconclusive. Potency is the fitted concentration of half-maximal effect.

SMILES	KB-V1 MDR tox	MCF10A rerep	SW480 rerep	RORg inh	KB-3-1 cytotox	VP16 counter
O=C(CSc1nncs1)N1c2ccccc2Sc2ccccc21	u	8.2µM*	20.6µM*	0.1%[10 µM]	i	9.4%
CCc1ccccc1NC(=S)N(CCOC)C(C)c1ccco1 (centres undefined)	i	8.4%	4.5%	12.6µM*	i	-5.4%
O=C(NNC(=S)NC(=O)c1ccco1)c1ccc(NC(=O)c2ccccc2)cc1	u	-0.5%	u	u	u	3.8%
CSc1ccc(CNC(=O)CN2C(=O)C3CCCCN3c3ccc(C(=O)N4CCCC4)cc32)cc1 (centres undefined)	i	x	x	x	i	x
NC1=NCC2c3ccccc3Cc3ccccc3N12 (centres undefined)	x	-3.5%	1.5%	4.4%	x	1.8%
C=C(CC(=O)OC)C[C@]1(CC(=O)OC)CC2(CC=C(C)C)C(=O)C(C(=O)c3ccccc3)=C(OC(=O)c3ccc(Br)cc3)C(CC=C(C)C)(C1)C2=O (some centres undefined)	x	x	x	-7.8%[10 µM]	x	-4.2%[10 µM]
C/C(CC(=O)C(F)(F)F)=N\NC(=O)/C(C#N)=C/N(C)C	u	14.8%	1.9%	8.91µM*	i	u
Cc1cc2cc(CNC(=S)NC3CCCCC3)ccc2[nH]1	u	11.3%	-37.6%	14.1µM*	i	u
O=S(=O)(Cc1cc(Oc2ccccc2)nc(-c2ccccc2)n1)c1ccccc1	i	6.7%	-5.3%	36.4%	i	-11.0%
O=C(c1cccc(F)c1)N1CCN(Cc2ccc3c(c2)OCO3)CC1	i	9.0%	1.0%	-1.2%	i	-1.6%
Cc1ccc2nsnc2c1S(=O)(=O)N1CCN(CCc2ccccc2)CC1	11.6µM*	15.8%	0.8%	26.6%	u	8.2%
Cc1ccc(Nc2nc(-c3c(C)nc4ncccn34)cs2)cc1	0.326µM*	u	0.058µM*	u	0.0058µM*	-5.8%
NC(=O)N/N=C/c1cccc(C(F)(F)F)c1	u	-3.7%	2.2%	18.1%	u	-4.5%
COc1cccc(CNC(=O)CSc2nnc(C)c3c(C)n(-c4ccccc4)nc23)c1OC	i	x	x	x	i	x
Cc1ccc(N=C2NC(=O)/C(=C/c3cccnc3)S2)c(C)c1	i	u	-2.6%	-28.5%	i	-5.9%
CCN=c1scc(C)n1/N=C/c1ccc(O)c(O)c1O	i	-2.7%	-2.0%	3.55µM*	i	u
Cc1cccc(CS(=O)(=O)c2nnc([C@H](Cc3ccccc3)NC(=O)OC(C)(C)C)o2)c1	u	3.26µM*	u	11.2µM*	u	11.2µM*
CC(=O)OC1C(=O)[C@@]2(C)C(O)CC3OC[C@]3(OC(C)=O)C2C(OC(=O)c2ccccc2)[C@]2(O)CC(OC(=O)C(O)C(NC(=O)c3ccccc3)c3ccccc3)C(C)=C1C2(C)C (some centres undefined)	x	x	x	u	x	-6.9%
O=C(NNc1ccnc2cc(Cl)ccc12)C1CCCCC1	u	17.2%	-0.2%	-1.3%	5.8µM*	u
COc1ccc(Cl)cc1-c1cc(C(=O)Nc2ccc(C(C)(C)C)cc2)[nH]n1	i	x	x	x	i	x
O[C@@H]([C@H](O)[C@@H](O)CBr)[C@@H](O)CBr	x	x	x	-12.6%	x	6.0%
O=C(C1=C[C@H](c2ccc(Br)cc2)C[C@H](OCCCCO)O1)N1CCN(Cc2ccc3c(c2)OCO3)CC1	u	18.4µM*	-17.6%	-87.1%	i	u
O=C(CN1C2=NCCN2c2ccccc21)C12CC3CC(CC(C3)C1)C2	u	5.0%	u	15.8µM*	u	-27.6%
COc1ccc(C)cc1S(=O)(=O)Nc1ccc(F)c(Cl)c1	i	14.9%	-6.7%	u	i	u
CCn1c(-c2cccn(Cc3ccccc3)c2=O)n[nH]c1=S	i	-1.6%	-17.6%	-31.7%	i	8.4%
SMILES	KB-V1 MDR tox	MCF10A rerep	SW480 rerep	RORg inh	KB-3-1 cytotox	VP16 counter
CC(C)(C)NC(=S)NC(=O)C12CCC3CC(CC(C3)C1)C2	i	21.2%	5.8%	0.708µM*	i	0.0%
O=C(N/N=C1\CC2CC=CC12)c1ccccc1Cl (centres undefined)	i	-1.9%	-3.6%	-99.1%	i	10.7%
CCOC(=O)CCN1C(=O)[C@H]2[C@H]3[C@H](O)[C@H](O)C/C(=N/NC(=O)OCC)[C@@H]3CC[C@@H]2C1=O	x	x	x	6.2%[10 µM]	x	5.0%[10 µM]
Cc1cc(C)c2c(N)c(C(=O)N/N=C/c3cccs3)sc2n1	i	18.4µM*	u	-36.7%	u	-3.3%
CC(C(=O)NCC(=O)Nc1ccc(F)c(F)c1F)N1CCN(c2ccc(O)cc2)CC1 (centres undefined)	i	8.5%	2.6%	x	u	x
Cc1nn(Cc2ccc(C(=O)Nc3ccccc3C(F)(F)F)o2)c(C)c1Br	i	u	-9.7%	-24.3%	u	u
Cc1ccc(C)c(NC(=O)C2(C)CC3c4ccccc4C2c2ccccc23)c1 (centres undefined)	i	0.1%	13.1%	3.2%	i	3.7%
Cc1c(C(=O)N/N=C/c2ccccc2)[nH]c2ccc(Cl)cc12	i	14.6µM*	20.6µM*	17.8µM*	u	u
Cc1ccccc1NC(=S)Nc1ccccn1	i	-2.5%	-1.7%	0.501µM*	i	1.58µM*
CC(C)[C@@H](CC(=O)N[C@@H]1CCCC[C@H]1C(=O)N[C@H](CC(=O)N[C@@H](CCC(=O)O)CC(=O)O)Cc1c[nH]c2ccccc12)NC(=O)C[C@H](Cc1ccccc1)NC(=O)[C@@H]1CCCC[C@H]1N	x	x	x	-0.7%	x	-11.6%
CCOC(=O)c1ccccc1NC(=O)CSc1nc2cn(CC)nc2c(=O)n1Cc1ccc(Cl)cc1	i	x	x	x	i	x
Cc1nn(C)cc1-c1n[nH]c(=S)n1-c1ccc(F)cc1	u	8.1%	0.8%	u	i	7.9%
O=C(Nc1ccc(F)cc1)C1CC(=O)n2cnnc2N1 (centres undefined)	i	-29.0%	0.651µM*	-12.1%	i	-15.1%
CC1(C)CC(NC(=O)c2cc(Cl)ccc2Cl)CC(C)(C)N1	i	1.8%	9.2µM*	-0.9%	i	-8.3%
O=C1C=Cc2ccccc2/C1=C/c1[nH]c(=O)[nH]c1O	i	22.4%	15.3%	6.31µM*	i	u
O=C(Nc1ccc(Cl)c(Cl)c1)Nc1nnc(CSc2ccccc2)s1	14.6µM*	u	u	u	u	-25.9%
CCC1(C)Cc2ccccc2C(=S)N1 (centres undefined)	i	-1.6%	-8.4%	8.91µM*	i	u
Clc1ccccc1CN1CCc2nc(N3CCN(c4ncccn4)CC3)ncc2C1	18.4µM*	x	x	x	u	x
CCSc1ncc(Cl)c(C(=O)Nc2nc3ccc(OC)cc3s2)n1	i	x	x	x	i	x
O=C(O)c1ccc(NC2=Nc3cccc4cccc2c34)cc1	14.6µM*	-1.9%	u	34.4%	u	29.2%
Cc1ccccc1C(=O)NNC(=O)/C=C\C(=O)O	i	15.3%	-4.5%	3.55µM*	i	u
